For eight compounds, growth results are on record in PubChem BioAssay (NCI).

This is part of a sample that, as a whole, favours compounds with a hit. Of some 83,000 tested, about 20% had one in any assay.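 Step 1: grow cells in 96-well plates. Step 2: add test compound at a single concentration. Step 3: incubate 48 h. Step 4: record percent growth.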 A number with no mark means an inactive call. Activity calls are given as the source filed them. Rule for the calls: active = growth percent below 10; inactive = the rest.

Holding throughout (experiment): NCI-60 one-dose screen, 48 h (100 = growth as untreated, 0 = no growth, -100 = all killed)
The test system of assay [1] is DU-145 prostate. The following applies: 10 µM unless noted.
The test system of assay [2] is K-562 leukemia. The following applies: 10 µM unless noted.
Assay [3] deals with MALME-3M melanoma. The following applies: 10 µM unless noted.
The test system of assay [4] is MDA-MB-231 breast. The settings on record: 10 µM unless noted.
Assay [5] concerns RXF 393 renal. The settings on record: 10 µM unless noted.
In assay [6] the test system is SF-268 CNS. The settings on record: 10 µM unless noted.
Assay [7] relates to SF-295 CNS. The following applies: 10 µM unless noted.
The subject of assay [8] is SF-539 CNS. The settings on record: 10 µM unless noted.
In assay [9] the test system is UACC-257 melanoma. The settings on record: 10 µM unless noted.
Assay [10] deals with M14 melanoma. The following applies: 10 µM unless noted.
For assay [11], the system named is HCT-15 colon. The settings on record: 10 µM unless noted.
Assay [12] deals with HT29 colon. The settings on record: 10 µM unless noted.
The subject of assay [13] is SNB-19 CNS. The settings on record: 10 µM unless noted.
The test system of assay [14] is U251 CNS. The following applies: 10 µM unless noted.
Assay [15] relates to PC-3 prostate. The settings on record: 10 µM unless noted.
For assay [16], the system named is SK-MEL-5 melanoma. The following applies: 10 µM unless noted.
Assay [17] relates to UACC-62 melanoma. The following applies: 10 µM unless noted.
The subject of assay [18] is SK-MEL-28 melanoma. The following applies: 10 µM unless noted.
Assay [19] has as its system SNB-75 CNS. The settings on record: 10 µM unless noted.
The subject of assay [20] is LOX IMVI melanoma. The following applies: 10 µM.

As for `O=C(Nc1cccc(-n2cnc3cc(-c4ccc(O)cc4)ccc32)c1)C1CC1`, the growth in assay [1] was 28.5%; in assay [2], 12.2%; in assay [3] it was 46.3%; in assay [4], 32.3%; in assay [5], 14.1%; in assay [6], 34.9%. For the same compound, the growth was 6.04% (active) in assay [7]; -6.53% (active) in assay [8]; 73.3% in assay [9]; 40.5% in assay [10]; 11.9% in assay [11]; 8.01% (active) in assay [12]. The growth is 32.9% in [13]; 9.54% (active) in assay [14]; 47% in [15]; 7.19% (active) in assay [16]; 38.5% in assay [17]; 54.3% in assay [18].
As to `CN(C)CCn1c2ccccc2c2nc3ccc([N+](=O)[O-])cc3nc21`, the growth in assay [1] was 7.7% (active); in [2] it was 8.19% (active); in assay [3] it was -14.4% (active); in assay [4] it was 5.52% (active); in assay [5] it was 10.1%; in assay [6], 24.7%. Further, the growth in assay [7] was 0.988% (active); in assay [8], -2.27% (active); in [9], -13.2% (active); in assay [10], 17.9%; in assay [11], 4.65% (active); in assay [19], 47.6%. The growth in [13] is 4.08% (active); in assay [14], -8.94% (active); in assay [15], 19.9%; in assay [16] it was -81% (active); in assay [17], -25.5% (active); in assay [18] it was 8.67% (active).
Regarding `COc1cc(/C=C/C(=O)c2ccccc2)ccc1Oc1nc(Nc2ccc(F)cc2)nc(N(C)C)n1`, the growth in assay [1] is 53.7%; in assay [2], 6.43% (active); in assay [3], 41.5%; in [4] it was -4.47% (active); in assay [5], 39.4%; in assay [6] it was 42.3%. Further, the growth is 26.5% in assay [7]; -8.58% (active) in assay [8]; 21.9% in assay [9]; 38.7% in assay [10]; -0.132% (active) in [11]; 39.9% in assay [19]. Further, the growth in [13] is 3.33% (active); in [14] it was 5.24% (active); in assay [15] it was 30.2%; in assay [16], 18.9%; in assay [17], 14.8%; in assay [18] it was 18%.
On to `NS(=O)(=O)c1ccc(N=Nc2c(O)n(CC(=O)Nc3ccccc3Cl)c3ccccc23)cc1`, for which the growth is 28.8% in assay [1]; 16.2% in assay [2]; 16% in [3]; 15.4% in [4]; 24.4% in [5]; 77.4% in [6]. Besides, the growth in [7] is 15.1%; in [8] it was -10% (active); in [9], 53.2%; in assay [10], 23.8%; in assay [11], 25.1%; in assay [12] it was 7.23% (active). The growth in [13] is 36.9%; in [14], 6.28% (active); in assay [15] it was 26.1%; in assay [16], -1.56% (active); in assay [17], 19.7%; in assay [18], 21.2%.
As for `CC(=O)Oc1ccc(/C=C/C(=O)N[C@@H](Cc2ccccc2)C(O)C(=O)NCc2ccccc2)cc1OC(C)=O` (some centres undefined), the growth in assay [1] was 90.5%; in assay [2], 77.1%; in assay [3], 87.4%; in assay [4], 72.7%; in assay [5], 104%; in assay [6], 68%. For the same compound, the growth in assay [7] was 100%; in assay [8], 71.2%; in [9], 90.8%; in [10] it was 85.3%; in assay [11], 78.1%; in assay [12], 113%. Further, the growth was 83.5% in assay [13]; 73.8% in [14]; 76.9% in assay [15]; 81.8% in assay [16]; 96.1% in assay [17]; 88.4% in assay [18].
Turning to `CC(C)CSc1nc(NCCc2c[nH]c3ccccc23)c(C#N)c(-c2ccc(F)cc2)n1`, the growth in assay [1] was 58.6%; in assay [2], 18.9%; in [3] it was 73%; in assay [4], 40.8%; in [5] it was 26.1%; in assay [6], 51.9%. Besides, the growth in assay [7] was 46.7%; in assay [8], 47.9%; in assay [9], 81%; in assay [10] it was 62.7%; in assay [11], 19.6%; in assay [12], 5.49% (active). The growth is 21.1% in [14]; 26.2% in assay [15]; 17.3% in assay [16]; 60.6% in [17]; 12.4% in [20].
Turning to `C#CCOc1cc(N(CC)CC)ccc1C(C(=O)NC(C)(C)C)N(C(=O)C1CCc2cc(F)ccc2O1)c1ccc(F)c(Cl)c1` (centres undefined), the growth was 78.9% in assay [1]; 35.7% in [2]; 81.7% in assay [3]; 55.5% in [4]; 59.3% in [5]; 49.8% in assay [6]. In addition, the growth is 72.8% in assay [7]; 77.9% in assay [8]; 58.2% in assay [9]; 63.3% in assay [10]; 51.1% in assay [11]; 59% in assay [19]. The growth was 60.5% in [13]; 45.1% in assay [14]; 25.7% in assay [15]; 61.1% in assay [16]; 45.8% in assay [17]; 52.9% in assay [20]. Further, the growth in assay [18] was 75.5%.
Regarding `CN(C)c1ccnc(CNCCSC2(c3ccccc3)c3ccccc3C=Cc3ccccc32)c1`, the growth in [1] was -26.1% (active); in [2] it was -27.1% (active); in [3], -93.4% (active); in assay [4], -49.5% (active); in [5] it was -36.6% (active); in assay [6] it was -30.7% (active). Further, the growth in [7] was -70.5% (active); in assay [8] it was -96.5% (active); in [9], -66.3% (active); in assay [10], -80.8% (active); in assay [11] it was -36.9% (active); in assay [19], -10.9% (active). Further, the growth in assay [14] is -77.1% (active); in assay [15], -23.3% (active); in [16], -99.4% (active); in assay [17] it was -32.2% (active); in [20], -96.2% (active); in assay [18], -64.6% (active).
